The target in experiment [1] is Cytochrome P450 3A7 (Homo sapiens) (UniProt P24462). Kind of experiment: Cytochrome P450 family 3 subfamily A member 7 (CYP3A7) small molecule antagonists: luciferase biochemical qHTS assay (AID 1963596). Also: % is scaled to controls: 0 for no effect and ±100 for the full control effect; nearly all actives have a fitted effect of over 40% in size. The method in brief:
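Luminescence read-out (relative luminescence units) after 20 min with detection reagent, which stops the reaction. Enzyme, proluciferin substrate and compound preincubated 10 min, RT; NADPH regeneration system then started 1 h reaction. Ketoconazole as positive control.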
For orientation: In qHTS, concentration-response curves come from the screen itself.

Experiment [2] can be described thus: Viability qHTS for spleen associated tyrosine kinase inhibitor (SYKi) naive MV4-11 cells (AID 1963823). Also: nearly all actives have a fitted effect of over 40% in size. Also: potency is read from the fitted curve at half-maximal effect. The method in brief:
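Viability of MV4-11 AML cells lacking prior SYK inhibitor exposure is scored by CellTiter-Glo luminescence following 72 hr compound incubation at 37 C, 5% CO2, seeded at 500 cells per well.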

The nature of experiment [3]: Viability qHTS for spleen associated tyrosine kinase inhibitor (SYKi) drug resistant MV4-11 cells (AID 1963824). Also: nearly all actives have a fitted effect of over 35% in size. An outline of the steps: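 SYK-inhibitor-resistant MV4-11 AML cells were seeded at 500 per well onto compound and cultured 72 hours (37 °C, 5% CO2). CellTiter-Glo was then added, and after 10 min at room temperature, luminescence gave viability.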
A short description of experiment [4]: Cellular viability qHTS for adrenocortical cancer (ACC) cell line SW-13 (AID 1963989).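 Also: cells grown in serum-free medium with ITS supplement; % is scaled to controls: 0 for no effect and ±100 for the full control effect; nearly all actives have a fitted effect of over 65% in size.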 Particulars: SW-13 ACC cells viability, CellTiter-Glo, 48 h; activity (max response): stronger effect = lower value. The method in brief: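 Viability was read as CellTiter-Glo luminescence after 48 h compound treatment (up to 46 uM final) of SW-13 cells grown serum-free; titration curves were fit with a four-parameter logistic model to give IC50 and efficacy.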

A short description of experiment [5]: Cellular viability qHTS for adrenocortical cancer (ACC) cell line NCI-H295R (AID 1963990).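 Also: 0% = DMSO only wells and -100% = full killing with cytotoxic reference compound; nearly all actives have a fitted effect of over 60% in size.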 An outline of the steps: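 CellTiter-Glo ATP luminescence, read 48 h after compound addition, measured viability of NCI-H295R adrenocortical cells grown serum-free with ITS. Final concentrations spanned up to 46 uM. Data normalized to DMSO and doxorubicin, fitted for IC50 and maximal response.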

Where “and” joins values, the source holds several entries; their conditions need not be identical. Equal values may be shown once. Inconclusive results are not listed. More than one record can exist for a structure, and the calls need not agree. Calls of active or inactive are those of the source. Calls follow the shape of the dose curve; as a rule, active = well fitted curve in the direction sought with a large enough effect; inconclusive = small, poorly fitted or top-dose-only effect, or another doubt; inactive = no such curve, though single readings can be large; an effect the other way counts as inactive or inconclusive.

Chain of Cytochrome P450 3A7 (Homo sapiens) (P24462 whole entry, looked up): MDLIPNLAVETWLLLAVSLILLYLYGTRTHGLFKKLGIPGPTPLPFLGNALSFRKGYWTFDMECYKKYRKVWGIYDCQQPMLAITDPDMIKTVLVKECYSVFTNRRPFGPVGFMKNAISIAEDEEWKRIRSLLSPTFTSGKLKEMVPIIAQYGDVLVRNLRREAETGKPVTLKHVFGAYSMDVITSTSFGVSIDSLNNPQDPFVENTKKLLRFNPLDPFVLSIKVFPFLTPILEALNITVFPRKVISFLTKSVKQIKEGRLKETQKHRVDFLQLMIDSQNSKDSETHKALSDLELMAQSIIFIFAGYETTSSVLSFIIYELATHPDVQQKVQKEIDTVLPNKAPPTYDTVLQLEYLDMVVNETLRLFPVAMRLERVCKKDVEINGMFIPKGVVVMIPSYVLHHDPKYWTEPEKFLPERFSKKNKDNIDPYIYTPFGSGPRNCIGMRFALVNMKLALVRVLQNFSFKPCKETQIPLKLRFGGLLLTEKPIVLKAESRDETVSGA

Take `Nc1c[n+](N2CCOCC2)no1`: the Potency result in experiment [1], in experiment [2], in experiment [3] and in experiment [5] was “inactive” throughout. Besides, in experiment [4], the activity (max response) was -4.73% (inactive).
Regarding `COc1ccc(CCC(C)=O)cc1`, the Potency result in experiment [1], in experiment [2], in experiment [3] and in experiment [5] was “inactive” each time. For the same compound, the activity (max response) in experiment [4] is -3.66% (inactive).
For the compound `OCC(O)CN1CCN(c2ccccc2)CC1` (stereo not given), the Potency result in experiment [1], in experiment [3] and in experiment [5] was “inactive” each time. The Potency in experiment [2] is 422 nM (active) and inactive. Moreover, the activity (max response) in experiment [4] was -5.47% (inactive).
With `COc1cc2[nH]c(=O)[nH]c(=O)c2cc1OC`, the Potency result in experiment [1], in experiment [2], in experiment [3] and in experiment [5] was “inactive” each time. In addition, the activity (max response) in experiment [4] is 11.4% (inactive).
Turning to `Cc1cc(C)c(NC(=O)CN(CC(=O)O)CC(=O)O)c(C)c1Br`, the Potency result in experiment [1], in experiment [2], in experiment [3] and in experiment [5] was “inactive” each time. Moreover, in experiment [4], the activity (max response) is 9.39% (inactive).
`CC(=O)OCC(=O)Nc1cc(C#N)cc(NC(=O)COC(C)=O)c1Cl`: the Potency result in experiment [1], in experiment [2], in experiment [3] and in experiment [5] was “inactive” each time. For the same compound, the activity (max response) in experiment [4] was -0.531% (inactive).
In the case of `CC(C)Cn1cnc2c1c(=O)n(C)c(=O)n2C`, the Potency entry in experiment [1], in experiment [2], in experiment [3] and in experiment [5] was “inactive” in each case. Also, the activity (max response) in experiment [4] was -11.6% (inactive).
As for `Clc1ccc2nsnc2c1NC1=NCCN1`, the Potency result in experiment [1], in experiment [2], in experiment [3] and in experiment [5] was “inactive” in each case. For the same compound, in experiment [4], the activity (max response) was -2.56% (inactive) and -8.39% (inactive).
On to `Cc1ccc(C(=O)c2ccc(CC(=O)O)n2C)cc1`, for which the Potency entry in experiment [1], in experiment [2], in experiment [3] and in experiment [5] was “inactive” in each case. Also, the activity (max response) in experiment [4] was 4.18% (inactive).
For the compound `N[C@@H](CSSC[C@H](N)C(=O)O)C(=O)O`, the activity change, negative = inhibition in experiment [1] is 0.172% [at 0.91 µM] (inactive). Also, the viability (% of control) in experiment [2] was 68.4% [at 0.588 µM] (inactive). For the same compound, the viability, % of control in experiment [3] is 76.8% [at 0.588 µM] (inactive). Moreover, the activity (max response) in experiment [4] was 5.04% (inactive). The activity change, negative = viability loss in experiment [5] was -0.603% [at 0.587 µM] (inactive).

Source of the values: PubChem BioAssay (NCATS).
